# tim10-1 inh: growth inhibitors of tim10-1 mutant yeast; S. cerevisiae tim10-1 ts strain growth, BacTiter-Glo, 24 h; inhibition, % at 20 µM; 330,000 compounds, 2.2% hits;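 active = inhibition of at least 40%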;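 note: mutant grown at 25 °C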
# tim23-1 inh: inhibits growth of tim23-1 mutant yeast | 330,000 compounds, 1.3% hits | inhibition, % at 20 µM | S. cerevisiae tim23-1 growth, BacTiter-Glo luminescence, 24 h | AID 463212;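 active = growth inhibition of the mutant yeast at or above 50%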;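 note: temperature-sensitive mutant grown at 25 °C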
# MPTP inh: blocks calcium-induced mitochondrial swelling; isolated mouse mitochondria, Ca2+ swelling absorbance, 30 min; 360,000 compounds, 1.4% hits; inhibition, % at 10 µM;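 active = inhibition of 50% or more, scaled per plate between neutral and stimulator controls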
# TIM10 inh: TIM10 yeast growth inhibition. 330,000 compounds, 1.4% hits. S. cerevisiae TIM10 strain growth, BacTiter-Glo luminescence, 24 h. inhibition, % at 10 µM;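 active = inhibition of 40% or more at the single tested concentration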;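 note: wild-type TIM10 isogenic control strain grown at permissive 25 °C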
# Mdm2 MdmX PPI: disrupts the human Mdm2-MdmX interaction | SaOS-2 split-luciferase Mdm2/MdmX complementation, luminescence | O15151+Q00987 | 330,000 compounds, 3% hits | AID 485346 | inhibition, % at 8 µM;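 active = inhibition of at least 50% at 8 µM in the primary screen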
# tim10-1 confirm: confirmation of tim10-1 mutant yeast growth inhibitors; S. cerevisiae tim10-1 ts strain growth, BacTiter-Glo, 24 h; shares compounds with tim10-1 inh; 7,400 compounds, 56% hits; inhibition, % at 20 µM;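 active = inhibition of yeast growth at or above a set limit in either of two repeat tests at 20 µM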;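 note: tim10-1 mutant grown at permissive 25 °C to find synthetic lethal compounds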
# Hits are given with their value; 0 = inactive; - = no result shown. Hits are enriched below; roughly 6.3% of the tested compounds scored in any of these assays.
SMILES,tim10-1 inh,tim23-1 inh,MPTP inh,TIM10 inh,Mdm2 MdmX PPI,tim10-1 confirm
CC(C)(C)c1ccc(C(=O)CC(=O)c2cc(Cl)ccc2O)cc1,0,0,0,0,0,-
CC1CC(C)CN(CCCNC(=O)c2cc3c(s2)-c2ccccc2OC3)C1 (stereo unspecified),0,0,0,0,0,-
O=C(NCCS(=O)(=O)NCc1ccccc1)c1ccc2c(c1)OCO2,0,0,0,0,0,-
COc1cc(NC(=S)Nc2cccc(Cl)c2Cl)c(OC)cc1Cl,42.2,0,0,0,0,0
COc1ccccc1C(=O)NC(=S)Nc1ccc(Cc2ccncc2)cc1,0,0,0,0,0,-
O=C1NC(=Nc2ccccc2Cl)S/C1=C\c1cccc([N+](=O)[O-])c1O,0,0,0,0,0,-
Cc1ccccc1C(=O)NC1CCCCCCC1,0,0,0,0,0,-
CC1CCC2C(=O)N(c3cc(Cl)ccc3OC(=O)c3ccco3)C(=O)C2C1 (stereo unspecified),41,0,0,0,0,34
OC[C@@H]1CN(Cc2ccc(F)cc2)C[C@H](n2cnc3c(N4CCN(c5ccccc5)CC4)ncnc32)O1,-,-,0,-,-,-
O=C(N/N=C/c1ccc(O)cc1)NC12CC3CC(CC(C3)C1)C2,50,0,0,0,0,35
Fc1ccc(-c2csc3ncnc(Nc4ccc(N5CCOCC5)cc4)c23)cc1,43.2,0,0,0,0,37.0
C[C@@H]1CCCCO[C@H](CN(C)Cc2ccc3c(c2)OCO3)[C@@H](C)CN([C@H](C)CO)C(=O)c2cc(NC(=O)c3ccccc3)ccc2O1,-,-,0,-,-,-
COc1cnc(-c2ccccn2)nc1Sc1ccc(Cl)cc1,43.2,0,0,0,0,0
CCCCNC(=O)c1nc(C2CCN(S(=O)(=O)c3cccc(C(F)(F)F)c3)CC2)oc1-c1ccccc1,-,-,0,-,-,-
CC(C)c1ccc2oc(-c3cc(N)ccc3O)nc2c1,52.4,0,0,0,0,33.5
Cc1ccc(N2CN=C(c3ccccc3)NC2=S)cc1,43.9,0,0,0,0,0
COCCNC(=O)C1CCCN(C(=O)c2ccc3sccc3c2)CC1 (stereo unspecified),-,-,0,-,-,-
CC(NC(=O)c1ccco1)C(c1cccs1)N1CCN(c2ccc(F)cc2)CC1 (stereo unspecified),46.9,0,0,0,0,0
CC(C)NS(=O)(=O)c1ccc(Oc2ncc(C(F)(F)F)cc2Cl)cc1,49,0,0,0,0,0
Cc1ccccc1-c1cc2nc(NCc3cccnc3)n(C)c(=O)c2s1,-,-,0,-,-,-
CCOC(=O)c1ccc(NC(=S)NCCc2ccccc2)cc1,41,0,0,0,0,0
Cc1ccc(S(=O)(=O)NC2CCCCC2)cc1,0,0,0,0,0,-
O=C(Nc1ccc2c(c1)OCCO2)C1c2ccccc2OCC(=O)N1C1CC1 (stereo unspecified),-,-,0,-,-,-
CCn1c(=O)n(CC)c2cc(N3CCCC3)c(NC(=O)c3cccc(OC)c3)cc21,46.6,0,0,0,0,0
N#CCc1ccc(Oc2ncc(C(F)(F)F)cc2Cl)cc1,48,0,0,0,0,0
SMILES,tim10-1 inh,tim23-1 inh,MPTP inh,TIM10 inh,Mdm2 MdmX PPI,tim10-1 confirm
Cc1cccc(NC(=O)c2cc3c(=O)n4ccccc4nc3n(CC(C)C)c2=N)c1,0,0,0,0,0,-
NNc1nc2c(F)cc(F)cc2s1,41.3,0,0,0,0,0
O=C(Oc1ccc(C(=S)N2CCOCC2)cc1)c1ccccc1[N+](=O)[O-],42,0,0,0,0,37
Cc1cccc(N=Nc2c(C)[nH]n(C(N)=S)c2=O)c1C,0,0,-,0,0,-
Cc1cc(C)c(COc2ccc(/C=N/n3c(C)n[nH]c3=S)cc2)c(C)c1,41.2,0,0,0,0,0
c1ccc2c(c1)Sc1cnccc1N2CC1CO1 (stereo unspecified),-,-,0,-,-,-
Cn1c2ccccc2c(=O)c2ccc(C#CC3(N)CCCCC3)cc21,45,0,0,0,0,36
COc1ccc(Cl)cc1C(=O)Nc1ccc2c(c1)OCCO2,0,0,0,0,0,-
CCCN(CCC)S(=O)(=O)c1cc(Br)cc2c1N(C(=O)CC)CC2,46,0,0,0,0,34
Cc1cccc(-c2nc(=S)c3c(n2Cc2ccco2)CCCC3)c1,0,0,0,0,0,-
CCn1nc(NC(=O)c2ccccc2)c2cc3cccc(C)c3nc21,45.8,0,0,0,0,31.7

# Screening data deposited in PubChem by Sanford-Burnham Center for Chemical Genomics.
